Structures are written as SMILES. Inconclusive results are not listed. Calls of active or inactive are those of the source. Rule for the calls: active = hit-call score of the fitted dose curve at least 0.9, where 1 is the maximum; inconclusive = response in the unintended direction; inactive = score below 0.9.

For the assay, the target named is PGR (gene 5241) (UniProt P06401). As to the kind of experiment: NVS_NR_hPR: NovaScreen (NVS) Nuclear Receptor Binding Assay for human Progestron Receptor (PR) (AID 2283360).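 Note: active means loss of bound radioligand signal versus DMSO baseline.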 The protocol: NVS_NR_hPR is a biochemical, single-readout assay that uses extracted gene-proteins from T47D in a cell-free assay. Measurements were taken 18 hours after chemical dosing in a 96-well plate.NVS_NR_hPR is one of one assay component(s) measured or calculated from the NVS_NR_hPR assay. It is designed to make measurements of radioligand binding, a form of binding reporter, as detected with scintillation counting signals by Lysate-based radiodetection technology.Data from the assay component NVS_NR_hPR was analyzed into 1 assay endpoint. This assay endpoint, NVS_NR_hPR, was analyzed in the positive analysis fitting direction relative to DMSO as the negative control and baseline of activity. Using a type of binding reporter, loss-of-signal activity can be used to understand changes in the binding as they relate to the gene PGR. Furthermore, this assay endpoint can be referred to as a primary readout, because the performed assay has only produced 1 assay endpoint. To generalize the intended target to other relatable targets, this assay endpoint is annotated to the nuclear receptor intended target family, where the subfamily is steroidal.
Chain of PGR (gene 5241) (P06401 whole entry, looked up): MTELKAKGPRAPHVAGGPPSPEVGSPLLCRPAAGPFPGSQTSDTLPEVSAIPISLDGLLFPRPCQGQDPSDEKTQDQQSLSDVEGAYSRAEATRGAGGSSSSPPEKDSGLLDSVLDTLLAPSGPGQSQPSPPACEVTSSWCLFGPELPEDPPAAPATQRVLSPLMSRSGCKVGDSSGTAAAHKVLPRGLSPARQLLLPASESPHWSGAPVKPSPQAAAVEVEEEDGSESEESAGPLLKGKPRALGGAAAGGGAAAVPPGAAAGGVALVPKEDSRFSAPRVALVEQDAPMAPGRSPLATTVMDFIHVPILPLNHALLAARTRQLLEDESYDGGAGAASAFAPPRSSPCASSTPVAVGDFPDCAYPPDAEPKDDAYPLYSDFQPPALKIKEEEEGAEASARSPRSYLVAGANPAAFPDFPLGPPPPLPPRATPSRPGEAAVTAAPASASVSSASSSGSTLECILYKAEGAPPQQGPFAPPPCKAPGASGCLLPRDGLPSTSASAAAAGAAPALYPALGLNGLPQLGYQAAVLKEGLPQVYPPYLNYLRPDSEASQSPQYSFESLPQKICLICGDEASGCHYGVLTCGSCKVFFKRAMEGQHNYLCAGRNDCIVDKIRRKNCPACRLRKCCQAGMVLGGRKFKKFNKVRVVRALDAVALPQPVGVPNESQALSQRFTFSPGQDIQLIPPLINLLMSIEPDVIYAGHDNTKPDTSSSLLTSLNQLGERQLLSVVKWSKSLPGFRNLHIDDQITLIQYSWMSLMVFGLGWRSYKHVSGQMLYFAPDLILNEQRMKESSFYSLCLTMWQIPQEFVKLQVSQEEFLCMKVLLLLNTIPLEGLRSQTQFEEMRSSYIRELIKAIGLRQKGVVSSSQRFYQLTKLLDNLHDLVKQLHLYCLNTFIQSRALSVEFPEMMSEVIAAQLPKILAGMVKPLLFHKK
Binding assays used specific radioligands (tritiated, iodinated) with non-radioactive competitive displacement ligands in agonist or antagonist protocols (as indicated) and various reference compounds and inhibitors to titrate specific binding to receptors and transporters. Most enzyme assays (CYPs, kinases, phosphatases, proteases, HDACs) used recombinant protein and specific substrates (fluorescence mostly, some colorimetric and radioactive) and inhibitors, followed by a biochemical separation of substrate and product. All assays for the biochemical HTS were initially run in duplicate at a single concentration (10 uM for CYP450 assays and 25 uM for all others). […] Each assay was run with positive and negative controls, and concurrent controls on every plate. The follow-up (secondary) screen tested active chemical-pairs in concentration series, as well as a few additional assays not tested in the primary screen, some selected negative inactives, and several cases re-run in the concentration series for confirmatory purposes.
Consider `Cc1ccc(S(=O)(=O)O)cc1C`, for which the outcome was inactive. In the case of `CCc1cc(SCc2sc(-c3ccc(C(F)(F)F)cc3)nc2CN2CCN(c3ccc(OC)cc3)CC2)ccc1OCC(=O)O`, the call was inactive. Turning to `CNCc1ccc(NC(=O)c2c[nH]c3c2C(=O)CCC3)cc1`, the outcome was inactive.

Turning to `CC(C)(O)c1coc(S(=O)(=O)NC(=O)Nc2c3c(cc4c2CCC4)CCC3)c1`, the result was inactive. Still for that read-out and setting: the entry for `CC(=O)OCCC(C)C` is “inactive”.

As usually defined, the AC50 is the concentration at which the activity in the assay is half-maximal. In the case of `O=P(OC(CCl)CCl)(OC(CCl)CCl)OC(CCl)CCl`, the AC50 was 5.78 µM (active). As to `Cc1c(-c2cccnc2)c2ccccc2n1CCCCC(=O)O`, the call was inactive. For `Oc1ccc2c(c1)-c1ccccc1C2`, the AC50 is 9.66 µM (active). For the molecule `COC(=O)CC(=O)OC`, the call was inactive. With `O=C(O)c1cccc(N(Cc2cccnc2)c2ccc(OC(F)F)c(OC(F)F)c2)c1`, the AC50 was 4.96 µM (active).

In the case of `C1N2CN3CN1CN(C2)C3`, the call was inactive.

As to `O=C(OC[C@H]1O[C@@H](OC(=O)c2cc(O)c(O)c(OC(=O)c3cc(O)c(O)c(O)c3)c2)[C@H](OC(=O)c2cc(O)c(O)c(OC(=O)c3cc(O)c(O)c(O)c3)c2)[C@@H](OC(=O)c2cc(O)c(O)c(OC(=O)c3cc(O)c(O)c(O)c3)c2)[C@@H]1OC(=O)c1cc(O)c(O)c(OC(=O)c2cc(O)c(O)c(O)c2)c1)c1cc(O)c(O)c(OC(=O)c2cc(O)c(O)c(O)c2)c1`, the AC50 is 6.13 µM (active). For `O=c1[nH]c2ccc(S(=O)CCN3CCC(Cc4ccc(F)cc4)CC3)cc2o1` (centres undefined), the outcome was inactive. Turning to `O=C(O)c1cc(N=Nc2ccc(S(=O)(=O)Nc3ccccn3)cc2)ccc1O`, the AC50 is 36.5 µM (active).
